Reference: PMC7819943, “Rice protein-binding microarrays: a tool to detect cis-acting elements near promoter regions in rice”
Whole data set: some 68,000 sequences, median “fluorescence intensity (a.u.)” near 9,100, cut for the highest 2% near 16,000. Only a selection was taken, and the highest values are over-represented in it overall.

Target: OsWRKY34 (Oryza sativa, UniProt Q0JBA9 1-250)
Test: protein-binding microarray (RPBM); PBS, 2% BSA, 51.3 ng/ul salmon testes DNA, 50 uM zinc acetate, 200 nM TF, 25 C, 1 h; high values mean tight binding
Details: protein: recombinant; tags: N-terminal polyhistidine and DsRed monomer fusion (pET32a); label: CyDye5-dUTP incorporated in the synthesized complementary strand; 3' TTTTT single-stranded linker to array surface; dsDNA, one strand shown
In short: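 Binding signal is defined as the fluorescence intensity of each feature in arbitrary units, read on an Axon 4000B scanner. Transcription factors with N-terminal polyhistidine and DsRed fusions came from E. coli BL21-CodonPlus and were purified on Ni–NTA. They were incubated at 200 nM for 1 h at 25 °C on a custom Agilent array that had been made double-stranded with Cy5-dUTP, with 50 µM zinc acetate present, and the array was washed.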

Chain of OsWRKY34 (Q0JBA9 entry or part of it): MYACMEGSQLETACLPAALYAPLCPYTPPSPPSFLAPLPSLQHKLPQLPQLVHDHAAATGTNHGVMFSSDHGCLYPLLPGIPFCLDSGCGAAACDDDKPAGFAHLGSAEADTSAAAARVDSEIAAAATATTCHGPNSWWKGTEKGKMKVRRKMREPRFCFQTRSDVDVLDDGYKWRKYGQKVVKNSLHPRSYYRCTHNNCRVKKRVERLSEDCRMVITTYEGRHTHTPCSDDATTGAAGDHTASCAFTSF

Sequence | binding signal
GGCGGCGGCGGCGGCGGTGGTGGTGAGGAGGAGGAGGAGGCGGAGTCACCTAGTGCAG | 10700 fluorescence intensity (a.u.)
ATCTTAAGCTGTCCTTTTTCATGCCGAGTCAGAGTTTCATCGGAGTCACCTAGTGCAG | 9130 fluorescence intensity (a.u.)
AATTAGTTCCTGGACTTTGTGTATTACTAGTACTACTCCACGGAGTCACCTAGTGCAG | 8570 fluorescence intensity (a.u.)
TAGCTAGCTCTTGTACAGGTTTCCTCACCTGCTGTATCGACGGAGTCACCTAGTGCAG | 8060 fluorescence intensity (a.u.)
GGGAGATTTGTTGCAACGGAGGGCATTGAGTGGTGGGGACCGGAGTCACCTAGTGCAG | 8570 fluorescence intensity (a.u.)
TCATCTTGCTTTCCCCTTCTTCGCCCACGCGGCCGCGGCCCGGAGTCACCTAGTGCAG | 8620 fluorescence intensity (a.u.)
TGTCACATTCGTCTCCGGTCCGTACGTTGCTGTATTTTAGCGGAGTCACCTAGTGCAG | 17100 fluorescence intensity (a.u.)
GCTGGGTTTGTGGGTTTTCTCATAAGTTTAATCTCTATATCGGAGTCACCTAGTGCAG | 17400 fluorescence intensity (a.u.)
TGCGTGGGTCCCAACTCCGGCCGTCTTCCGCCGTTGGATCCGGAGTCACCTAGTGCAG | 8940 fluorescence intensity (a.u.)
AGATACATACGCCCACCCGCCGCGCCCACTTCCGTCCAAACGGAGTCACCTAGTGCAG | 8490 fluorescence intensity (a.u.)
TGTGCAGTTTTGCTGTTTATGACTAGTTTACCTGTTGTCTCGGAGTCACCTAGTGCAG | 10800 fluorescence intensity (a.u.)
CTCGTCATTGTTCCCATGTTTTTCTATTTCATTTCTAATTCGGAGTCACCTAGTGCAG | 9350 fluorescence intensity (a.u.)
CCTCTTGCTATGTGCTGCTCTTCCTTGTTCTTCTTGCCTACGGAGTCACCTAGTGCAG | 10800 fluorescence intensity (a.u.)
GACCGACTACTCCTACAAACATTACTCAAGTCATTGCAAACGGAGTCACCTAGTGCAG | 8200 fluorescence intensity (a.u.)
TCGCGCGTGTCACTGGGTTTGGGTTGGGTCTCTCTCTCTCCGGAGTCACCTAGTGCAG | 18400 fluorescence intensity (a.u.)
GTCACCTTTTCTTTTATCAACATTCATTTGTTTTATTACTCGGAGTCACCTAGTGCAG | 8270 fluorescence intensity (a.u.)
TCTTGTGCAGGGGTTGATTTTTCAGTGTATAGGGGTATGACGGAGTCACCTAGTGCAG | 16800 fluorescence intensity (a.u.)
GCGGCAGGTTTCGGCGGCGGGGCGGGCGGCAGGTGTCGGCCGGAGTCACCTAGTGCAG | 20000 fluorescence intensity (a.u.)
TCCACTTCCAACATCTACTATCTTTTCTCACGCTTTTTCCCGGAGTCACCTAGTGCAG | 8630 fluorescence intensity (a.u.)
GGGAAATTGGGTAATTAATTAATTATGTGAAAGGGGTGGGCGGAGTCACCTAGTGCAG | 12800 fluorescence intensity (a.u.)
TTGTTGCAGCCTCGCAGTAAGATTCCTTGTTTTTCTTAGCCGGAGTCACCTAGTGCAG | 8620 fluorescence intensity (a.u.)
GGCCGAGCAGGTCTCCCGCGCCTTCGACATCCCTCTGCCACGGAGTCACCTAGTGCAG | 8600 fluorescence intensity (a.u.)
CCTCGCTCCTCCTCGTCGCAGATCGATCTCAAACCTTCAGCGGAGTCACCTAGTGCAG | 8730 fluorescence intensity (a.u.)

Sequence | binding signal
CTTTTCATCTTCTTGACGACTTGGTTGTTTGATTCATTTACGGAGTCACCTAGTGCAG | 8830 fluorescence intensity (a.u.)
GAGATGGATGTGTGGTGATGGCCTAGGATGTGGGATGGATCGGAGTCACCTAGTGCAG | 8160 fluorescence intensity (a.u.)
TCGAAATATTTGACACCGTTGACTTTTTAGCACATGTTTGCGGAGTCACCTAGTGCAG | 35300 fluorescence intensity (a.u.)
TACCTCCGTTTTTTAATAGATGACGCCGTTGACTTTTTCTCGGAGTCACCTAGTGCAG | 25000 fluorescence intensity (a.u.)
CTGAGTGGCTGGGTGGGGTAGTGAAAAAAATCATCGCGCGCGGAGTCACCTAGTGCAG | 18200 fluorescence intensity (a.u.)
AATCTGTGGCGATAACCTGTATGCTCACACACTTGCCTCTCGGAGTCACCTAGTGCAG | 8610 fluorescence intensity (a.u.)
TTCACCCCGCTGCTCCGACGTCCTAGCCATCGCCGCCGCCCGGAGTCACCTAGTGCAG | 8600 fluorescence intensity (a.u.)
CTCCCTCCGTTTCTAAATATTTGATACCGTTGACTTTTTACGGAGTCACCTAGTGCAG | 22300 fluorescence intensity (a.u.)
CGCCTCTTTTCGTTTCGTTTCGCCGCCCGCTTCCGCCGCGCGGAGTCACCTAGTGCAG | 23300 fluorescence intensity (a.u.)
CATATACTCCCTCCGTTTTTTAATAGATGACGCCGTTGACCGGAGTCACCTAGTGCAG | 12300 fluorescence intensity (a.u.)
AATCTGACTGAAGTATGTACTTTGTGTTGACCAATTTGGCCGGAGTCACCTAGTGCAG | 10200 fluorescence intensity (a.u.)
AACGGCAGCAGATCCACCAAACCCCACACCCTCTCCAAATCGGAGTCACCTAGTGCAG | 8600 fluorescence intensity (a.u.)
GGAGTGTTTCTGTTGTTGCATGTGATGAGTGCATTATCATCGGAGTCACCTAGTGCAG | 11000 fluorescence intensity (a.u.)
CCGTTTCATATTTAAATTGTTTTGACTTTTTTATAGTTAACGGAGTCACCTAGTGCAG | 8140 fluorescence intensity (a.u.)
CCCATCACCACTCTGCCCACATCCCGGCGTCGCTTCGTGTCGGAGTCACCTAGTGCAG | 9120 fluorescence intensity (a.u.)
TCGCAAGAGTTGTTGAAAGTTGACCAGCATATTGAGGCCCCGGAGTCACCTAGTGCAG | 8130 fluorescence intensity (a.u.)
GCGGGCGGCAGCGCGGTGGGGCGGTGGCGGTGGTGGCGGCCGGAGTCACCTAGTGCAG | 9980 fluorescence intensity (a.u.)
GAACGGTCAAACATGTGCTAAAAAGTCAACGGTGTCAAACCGGAGTCACCTAGTGCAG | 10100 fluorescence intensity (a.u.)
TAATATATGATCATACTTGTTTTATATACATTGTGTCTTGCGGAGTCACCTAGTGCAG | 9830 fluorescence intensity (a.u.)
CATCCGTATGATTCGACTTTTTTTTCACGTTGATTTTATACGGAGTCACCTAGTGCAG | 9050 fluorescence intensity (a.u.)
CTGCGTTTATTTGGGTTTATTTGGGGCTGAGAGAGTACATCGGAGTCACCTAGTGCAG | 13800 fluorescence intensity (a.u.)
CTCACGCGCTGCACCGCCGATACCCCACCCGCTGCTAGTTCGGAGTCACCTAGTGCAG | 8670 fluorescence intensity (a.u.)
